# In the supplement of paper PMC6555819:
# Tests used:
# Experiment in all cases: PBM binding z-score (relative to random genomic background probes); higher = stronger binding; sequences stand for … in GC…GCGATTGACAGCGTAGAATGAAGG
# [1] = system: RARb homodimer (NR concentration 270 nM)
# In short: (§1)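 Scanned fluorescence from custom Agilent 4×180K protein-binding microarrays was regression-normalized. Binding z-scores use random background probes as reference. Ligand-free nuclear receptor dimers were incubated on the arrays for 1 h and detected with antibodies against each partner (one per run).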
# [2] = system: RARg:RXRa (NR concentration 270 nM, RXRa partner concentration 90 nM)
# In short: as §1
# [3] = system: RARg homodimer (NR concentration 270 nM)
# In short: as §1
# [4] = system: RXRa DBDmut IVT, anti-RXR (DBD mutation: RXRa K156A/R161A, NR concentration 90 nM)
# In short: as §1
# [5] = system: RXRa homodimer (NR concentration 180 nM)
# In short: as §1
# [6] = system: THRa:RXRa (NR concentration 90 nM, RXRa partner concentration 90 nM)
# In short: as §1
# [7] = system: THRa homodimer (NR concentration 90 nM)
# In short: as §1
# [8] = system: VDR homodimer (NR concentration 270 nM)
# In short: as §1
Sequence,PBM binding z-score [1],PBM binding z-score [2],PBM binding z-score [3],PBM binding z-score [4],PBM binding z-score [5],PBM binding z-score [6],PBM binding z-score [7],PBM binding z-score [8]
CCTACTGGGCCATTAAGAGGTCATTGATCATATG,3.96,3.93,2.81,1.02,3.74,3.23,1.49,2.79
ACTCGGAGGATAAAGGTCAGAGCTACGCCAGTGA,3.89,4.72,4.44,0.655,4.43,2.69,0.203,0.801
CCGAGTAGGTTACGAGGGGGCATACAGTGCGAAT,2.29,3.21,2.68,1.2,2.14,3.61,0.618,2.68
ACTCGGAGGACAAAGGTCAGAACTACGCCAGTGA,3.96,5.75,4.61,1.08,4.75,3.28,0.786,0.984
CTATGTACGTTAAGGGGGTCATTCAGTTTGAAAG,3.65,4.57,3.69,2.99,5.04,3.86,2.71,5.96
CAAACTAGGTCAAAGGTCAAAGTTGAGCCAACCA,5.46,9.07,7.7,3.35,10.5,4.95,1.92,3.15
ATATGTAGGTAACATCCGGGTCATTCAGGCTATG,2.68,2.39,1.58,0.786,2.49,3.62,2.74,2.52
